About 83,000 compounds went through this panel and 20% of them were active in at least one assay; those are over-represented in the sample as a whole.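 Activity criterion: percent growth below 10, measured after cells in 96-well plates were exposed to a single compound concentration for 48 hours.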 Unmarked numbers belong to inactive results. Activity calls are given as the source filed them.
tested on: NCI-H322M lung; assay: NCI-60 one-dose screen, 48 h (100 = growth as untreated, 0 = no growth, -100 = all killed); details: 10 µM unless noted

Structure (SMILES)	growth
Cc1ccccc1NC(=O)c1sc2nc(C)c(C(C)O)cc2c1N (stereo not drawn)	86%
COc1cc(F)c(-c2nc3c(C)cccc3n2Cc2c(F)cccc2F)c(F)c1	87.5%
Oc1ccc(CNNc2ccnc3c(O)cccc23)c2cccnc12	47.8%
CC1(C)Cc2c(Br)c(Br)c(Br)c(OCC(O)CN3CCOCC3)c2O1 (stereo not drawn)	72.4%
CCCCCOC(=O)c1ccccc1O	101%
C=C1C(=O)O[C@H]2[C@H]1CC/C(COC(=O)CCCCCCCCC(=O)OC/C1=C/CC[C@@]3(C)O[C@H]3[C@H]3OC(=O)C(=C)[C@@H]3CC1)=C\CC[C@@]1(C)O[C@@H]21	83.9%
C=C1C(=O)O[C@H]2[C@H]1CCC(/C=N/c1ncc(Br)cc1N)=C\CC[C@@]1(C)O[C@@H]21	85.3%
O=C1CCC23OC(c4ccccc4N12)C(O)C(O)C3O (stereo not drawn)	98.6%

tested on: HOP-62 NSCLC; assay: as above; details: 10 µM unless noted

Structure (SMILES)	growth
CC(C)CSc1nc(Nc2ccccc2)c(C#N)c(-c2ccc(F)cc2)n1	7.29% (active)
CCCCC(=O)Nc1c(C(=O)Nc2ccccc2)sc2nc3c(cc12)C(OC(=O)CCCC)CCC3 (stereo not drawn)	101%
COC(=O)[C@]1(C)CCC[C@]2(C)[C@H]3C[C@H]4C(C(C)C)=C[C@]3(CC[C@H]21)[C@@H]1C(=O)N(CCC#N)C(=O)[C@@H]14	89.9%
CCN1CCN(c2ccc(NC(=O)Nc3nc4ccc(-c5ccccc5OC)cc4s3)cc2)CC1	-66.2% (active)
C[C@H]1[C@H](C)CC[C@]2(C(=O)OCCOCCOCC[P+](c3ccccc3)(c3ccccc3)c3ccccc3)CC[C@]3(C)C(=CC[C@@H]4[C@@]5(C)CC[C@H](OC(=O)C(Cl)Cl)C(C)(C)[C@@H]5CC[C@]43C)[C@H]12	25.3%
COc1ccc(/C(=N\O)c2cc(C)c(OC)c(C)c2)cc1O	39.8%
O=C(Nc1nccs1)c1noc2ccccc12	86.8%
CCOc1ccccc1C(=O)/C=C/c1cc2ccccc2[nH]c1=O	-33.5% (active)
Cc1ccc(-c2nc(C#N)c(S(=O)(=O)N(C)CCO)o2)cc1	97.7%
Cc1ccc(C2CC(c3ccc(Nc4nc(NCCO)nc(NCCO)n4)cc3)=NN2c2ccc(Cl)cc2)cc1 (stereo not drawn)	67.6%
CN(C)CCCn1c2c(c3cc(-c4cccc(S(N)(=O)=O)c4)ccc3c1=O)C(=O)c1ccccc1-2	53.1%
C=C(C)[C@@H]1CC[C@]2(C(=O)OCCOCCOCC[P+](c3ccccc3)(c3ccccc3)c3ccccc3)CC[C@]3(C)[C@H](CC[C@@H]4[C@@]5(C)CC[C@H](OC(=O)C(Cl)Cl)C(C)(C)[C@@H]5CC[C@]43C)[C@@H]12	11%
COC(=O)/C=C/c1cc(OC(C)=O)c2c(c1)C(C(=O)OC)C(c1ccc(OC(C)=O)c(OC(C)=O)c1)O2 (stereo not drawn)	20%
O=C(Nc1ccc(S(=O)(=O)NC2CCCCCC2)cc1)C(c1ccccc1)S(=O)(=O)c1ccc(F)cc1 (stereo not drawn)	-17.4% (active)
COc1ccc2cc(/C=C3\N=C(c4cc(OC)c(OC)c(OC)c4)OC3=O)c(OC)nc2c1	88.9%
N#Cc1ccc(C2C3=C(CCCC3=O)OC3=C2C(=O)c2ccccc2C3=O)cc1 (stereo not drawn)	111%
COCCOCCOCc1n(Cc2ccc3ccccc3c2)c2ccccc2[n+]1Cc1ccc2ccccc2c1	17.2%
CC(=O)Nc1c(C(=O)Nc2ccccc2)sc2nc3c(cc12)C(OC(C)=O)CCC3 (stereo not drawn)	97.1%
CCc1ccc(OCc2ccccc2C(=O)Nc2ccc3nc(C)cc(N)c3c2)cc1	-78.6% (active)
COc1ccc(C2C(c3ccccc3)C(=O)N2c2cc(OC)c(OC)c(OC)c2)cc1I (stereo not drawn)	24.7%
COc1cc(/C=C/C(=O)c2cccs2)ccc1OCc1ccc(Cl)nc1	102%
C=C1C(=O)O[C@H]2[C@H]1CC/C(COC(=O)CCCCCCC(=O)OC/C1=C/CC[C@@]3(C)O[C@H]3[C@H]3OC(=O)C(=C)[C@@H]3CC1)=C\CC[C@@]1(C)O[C@@H]21	83.6%
COc1ccc(C2CC(c3ccc(OC)cc3O)=NN2c2ccc(S(N)(=O)=O)cc2)cc1 (stereo not drawn)	83.2%
CCCn1cc(/C=N\N=C2\C(=O)Nc3ccc(C)cc32)c2ccccc21	75.3%
N#Cc1c(-c2ccc(Cl)cc2)cc(-c2cc3ccccc3o2)nc1SCC(=O)c1ccc(Cl)cc1	91.4%

Source: PubChem BioAssay (NCI)
